Results taken from PubChem BioAssay AID602333 (Sanford-Burnham Center for Chemical Genomics, 2012).
In all, about 1,900 compounds went through this assay and about 240 (13%) were called active. A selection follows. Unmarked numbers belong to inactive results.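 The calls were made as follows: active = mean inhibition at least 40% at 20 µM, or signal 3 deviations below plate average, so some actives read negative; inactive = the rest.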

Target: Prothrombin (Bos taurus) (UniProt P00735)
Test: blocking of thrombin cleavage of Ub4 substrate – biochemical, fluorescence polarization, single concentration, counter-screen for Rpn11 inhibitor project, confirmation (AID 602333);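 also: plate controls were thrombin with DMSO for no effect and buffer wells lacking thrombin for full effect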
Details: bovine thrombin cleavage of Ub4-pepOG, at 20 µM, stronger effect = higher value

Chain of Prothrombin (Bos taurus) (P00735 whole entry, looked up): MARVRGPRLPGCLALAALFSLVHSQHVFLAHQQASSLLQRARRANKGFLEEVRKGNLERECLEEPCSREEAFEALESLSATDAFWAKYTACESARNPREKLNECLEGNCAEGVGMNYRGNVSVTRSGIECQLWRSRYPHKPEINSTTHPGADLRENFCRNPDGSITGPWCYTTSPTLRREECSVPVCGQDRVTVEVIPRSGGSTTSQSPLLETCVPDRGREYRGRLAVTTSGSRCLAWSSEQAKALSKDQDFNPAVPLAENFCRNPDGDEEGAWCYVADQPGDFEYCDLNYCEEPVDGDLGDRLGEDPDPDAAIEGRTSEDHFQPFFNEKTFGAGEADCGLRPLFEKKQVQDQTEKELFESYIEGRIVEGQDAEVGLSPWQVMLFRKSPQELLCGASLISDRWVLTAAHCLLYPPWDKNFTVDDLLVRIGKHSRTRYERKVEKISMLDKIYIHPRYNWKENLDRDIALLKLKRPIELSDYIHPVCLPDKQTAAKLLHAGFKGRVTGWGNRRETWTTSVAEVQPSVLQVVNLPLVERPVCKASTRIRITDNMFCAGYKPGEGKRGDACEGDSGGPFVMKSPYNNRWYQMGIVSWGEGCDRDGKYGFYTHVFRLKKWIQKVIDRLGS

SMILES	inhibition
CCOc1ccc(-n2c(O)c(/C=N/Nc3nnc(C)c(=O)[nH]3)c3ccccc3c2=O)cc1	-1.67%
CC(C)Cn1c(CCC(=O)O)ccc1-c1cccs1	-22.2%
NC(N)=N/N=C/c1ccc(OCc2ccc(Cl)cc2Cl)cc1	-36.6%
COc1cccc(/C=C(/CC(=O)Nc2ccc(N3CCOCC3)cc2)c2nc3ccccc3s2)c1	7.25%
Cc1cccc(OCc2nnc(SCc3nc4cc(C(F)(F)F)ccc4c(=O)[nH]3)o2)c1	42.8% (active)
Cc1nc2ccc(C(=O)N3CCSCC3)cc2s1	-9.73%
Cc1ccc2cc(C#N)c(NCCNC(=S)NCCCN3CCOCC3)nc2c1	-7.45%
CCOc1cc(/C=C2\SC(N3CCCCC3)=NC2=O)ccc1O	21%
Cc1oc2c(C)c3oc(=O)c(CC(=O)N[C@@H](CC(C)C)C(=O)N[C@@H](Cc4ccccc4)C(=O)O)c(C)c3cc2c1C	29.3%
CSC1=N/C(=C\C=C\c2cccs2)C(=O)S1	3.5%
CC(=O)c1sc(N/N=C/c2ccc(C(C)C)cc2)nc1C	-6.77%
C=CC[n+]1c(-c2ccc(C)cc2)csc1NNC(=O)Nc1ccccc1	4.61%
O=C(COc1cccc(F)c1)Oc1ccc(C(=O)c2ccccc2)cc1	-6.51%
Oc1c(CN2CCCC2)cc(COCc2ccccc2)c2cccnc12	-28.1%
CCCS(=O)(=O)N1CCCC(C(=O)NCc2ccco2)C1 (stereo not given)	-12.9%
Cc1nc2ccccc2n1C(=O)N1CCOCC1	-8.33%
Cc1cc(/C=C2/SC(=O)N(CC(=O)N3CCCC3)C2=O)ccc1N1CCOCC1	23.9%
CCc1ccc(NC(=O)CS(=O)CC(=O)NCCCc2ccccc2)cc1 (stereo not given)	5.42%
CCc1ccc(-c2cc(C(=O)NCc3ccco3)c3ccccc3n2)s1	33.8%
COc1cccc(NC(=O)C(C)Oc2ccccc2)c1 (stereo not given)	-2.75%
CCNCc1cc2cc(C)ccc2[nH]c1=O	7.4%
Cc1c(N=Nc2ccc(N(C)C)cc2)c(=O)n(-c2ccccc2)n1C	37.7%
CCOc1ccc(-n2c(O)c(/C=N/c3ccnn3Cc3ccncc3)c3ccccc3c2=O)cc1	82.5% (active)
CC(C)(C)NC(=O)CSC(=Nc1ccccc1F)NC#N	4.77%
Cc1ccc(Nc2ccccc2N)cc1	15.5%
C/C(=N/Nc1nc(-c2ccccc2)c(CC(=O)O)s1)c1ccccc1	11.8%
Cc1c(NC(=O)CSc2cccc3cccnc23)c(=O)n(-c2ccccc2)n1C	-11.3%

SMILES	inhibition
CCCCCCCCCCOC(=O)Cn1c(COc2cccc(OC)c2)[n+](C)c2ccccc21	-11.8%
CC(C)CC1C(=O)N(Cc2cn(Cc3ccco3)nn2)CCS(=O)(=O)N1Cc1ccc(-c2ccc(Cl)c(Cl)c2)cc1 (stereo not given)	-6.74%
N#Cc1ccc(C(=O)Nc2cccc3cccnc23)c(F)c1	-28.1%
Nc1nonc1-n1nnc(C(=O)N/N=C/c2cc(Br)ccc2O)c1CSC1=NCCS1	2.28%
CCOc1cc(/C=C2\SC(N3CCCC(C)C3)=NC2=O)ccc1O (stereo not given)	10%
Cc1ccc(N=Cc2c(O)cc(C)oc2=O)c(C)c1	8.99%
C=CCn1c(SCC(=O)NCc2ccccc2)nnc1-c1cc(Br)ccc1O	-3.07%
O=C(CSc1nc2ccccc2c(=O)[nH]1)Nc1nc(-c2ccc(Br)cc2)cs1	-3.66%
CS(=O)(=O)c1ccc2c(c1)SC1=NC(=O)/C(=C/c3ccco3)C(=N)N12	26%
CC(C)Oc1ccc(/C=C(\NC(=O)/C=C/c2ccco2)C(=O)NCCc2nc3ccccc3[nH]2)cc1	21%
O=C(CCS(=O)(=O)c1cccc2nonc12)NCCc1ccccc1Cl	-6.4%
COc1ccc(-n2c(SCC(=O)Nc3sc4c(c3C#N)CCCC4)nnc2-c2ccc(O)cc2)cc1	-8.59%
O=C(CSc1cccc2cccnc12)N/N=C/c1cccnc1	-13.1%
COC1=C/C(=C/c2c(N)n3nc(CC(=O)N4CCOCC4)sc3nc2=O)C=CC1=O	36%
COc1cc(/C=C2/SC(=S)N(Cc3ccccc3)C2=O)cc(OC)c1O	30.8%
CCOc1ccc(NC(=O)c2ccc(NC(=O)COC(=O)c3ccc(NC(=O)CC#N)cc3)cc2)cc1	-22.9%
Cc1ccc(NC(=O)CN2CCc3ccccc3C2)cc1	-14.3%
Cc1ccc(-c2nnc(-c3ccc(NC(=O)c4cccs4)cc3)o2)cc1	-6.56%
COC(=O)c1ccc(OCC(=O)NC(C)(C)C)cc1	-4.55%
COc1ccc2[nH]c(=O)c(-c3noc(-c4ccc(F)cc4)n3)cc2c1	2.93%
COc1ccc(CC(=O)Nc2ccc(-c3nnc(-c4ccc(C)cc4)o3)cc2)cc1	-14.6%
CC(=O)Nc1ccccc1Sc1ccc2c3c(cccc13)C(=O)N(c1ccc(C)cc1)C2=O	4.95%
N#Cc1c(-c2cccs2)nc(SCC(=O)c2ccc(Br)cc2)[nH]c1=O	15.6%
Oc1ccc(/C=N/Nc2nc(-c3ccccc3F)nc3ccccc23)c(O)c1	5.18%
C=CCn1c(=S)[nH]c2scc(-c3ccco3)c2c1=O	-8.62%
C=CC1=C(C(=O)O)N2C(=O)[C@@H](NC(=O)/C(=N/OCC(=O)O)c3csc(N)n3)[C@H]2SC1	-49.6%
O=C(O)c1ccc(NN=CC2=C(N3CCOCC3)/C(=C/c3ccccc3)CC2)cc1	46.5% (active)

SMILES	inhibition
Cc1nc2ccccc2nc(=O)c1NNc1ccc([N+](=O)[O-])cc1	28.5%
CCN(CC)C(=O)CSc1nc2ccccc2n1CC(=O)N1CCN(c2ccccc2OC)CC1	-2.4%
Cc1sc2nc(COC(=O)C(NC(=O)c3ccc(Cl)cc3Cl)C(C)C)[nH]c(=O)c2c1C (stereo not given)	13.5%
CC(=O)/C(=N\Nc1ccc(Cl)cc1Cl)Sc1cccc2cccnc12	1.24%
Cc1cc(OCC(=O)Nc2nccs2)c2c(C)c(C)c(=O)oc2c1	-9.45%
O=C1NC(=O)C2C1C(c1ccc([N+](=O)[O-])cc1)=NN2Cc1ccccc1 (stereo not given)	15.8%
COc1ccc(Cl)cc1NC(=O)CCS(=O)(=O)c1ccc(Br)cc1	-12.6%
CCN1CCN(c2cc3nc(C)n(Cc4ccccc4)c(=O)c3cc2NC(=O)c2ccccc2F)CC1	-5.14%
CCC/C=C(\CCC)C(NC(=O)Cc1ccccc1)c1ccc(C(=O)OC)cc1 (stereo not given)	-11.1%
CCOC(=O)N1CCC(NC(=O)C(NS(=O)(=O)c2ccc3c(c2)CCN3C(=O)CC)C(C)C)CC1 (stereo not given)	1.81%
COc1cccc(-c2nn(-c3ccccc3)cc2/C=C(\C#N)C(=O)NCCCn2ccnc2)c1	3.86%
Cc1ccc(NC(=O)c2c(NC(=O)CCC(=O)O)sc3c2CCCCC3)cc1	-10.8%
CN=c1scc(-c2cc(OC)ccc2OC)n1/N=C/c1c(C)[nH]c2ccccc12	30%
CCN1CCCC1CNC(=O)c1cc2c(=O)n(C)c3ccccc3c2n1C (stereo not given)	-4.94%
CCCOc1ccc(Cn2c(O)cc(=O)[nH]c2=O)cc1	7.31%
Cc1ccc(Nc2nc(Cl)c(C=O)s2)cc1	47% (active)
CN(C)CCOC1c2ccccc2-c2ccccc21	-14%
COc1ccc(CNC(=O)c2nnn(CC(=O)Nc3cc(C)cc(C)c3)c2N)cc1	-6.95%
CCCCCCSc1ccc([C@@H]2[C@H]3C(=O)N(CC)C(=O)[C@H]3[C@]3(C(=O)OC)CCCCN23)cc1	60.5% (active)
CN(C)c1ccc(-n2cccc2/C=C2/SC(=Nc3ccc(F)cc3)NC2=O)cc1	-29.3%
CC1CCN(c2ccc3c(c2)S(=O)(=O)c2cc(C(=O)O)ccc2C3=O)CC1	18.1%
O=C(OCc1cc2ccccc2[nH]c1=O)c1cccnc1	-12.2%
Cc1cc(/C=N/Nc2ccc([N+](=O)[O-])cn2)c(C)n1-c1cccc(C(=O)O)c1	-0.18%
CCC(C)Cn1c(O)cc2nn(-c3nc4ccccc4s3)c(=O)c-2c1C (stereo not given)	3.33%
COc1ccc(NC(=O)Cn2c(-c3ccc(OC)cc3)cn(-c3ccc(C)cc3)c2=O)cc1	29.3%
O=C(Nc1ccc(-c2nnc(-c3ccccc3)o2)cc1)c1ccc(Br)o1	-5.94%
